Screens: PubChem BioAssay, National Center for Advancing Translational Sciences (NCATS)
Hits are enriched below; roughly 3.8% of the tested compounds scored in any of these assays.
ATXN2 expr inh – Primary qHTS for Inhibitors of ATXN expression; Potency, µM (top dose mostly 57 µM), most hits filed as inhibitors; actives 0.72% (n = 360,000); AID 1745845, 2022; HEK-293 ATXN2-luciferase reporter, luminescence, 24 h; note: nearly all actives have a fitted effect of over 55% in size
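ATXN2-luciferase reporter cells (luciferase flanked by upstream and downstream ATXN2 gene portions) were treated 24 h at 37 °C with compounds at up to 57 uM. SteadyGlo luminescence gave expression; GF-AFC fluorescence gave viability.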
A549 viability – Nrf2 qHTS screen for inhibitors: counterscreen for cytotoxicity. actives 0.16% (n = 390,000). A549 ARE-Fluc cells, CellTiter-Fluor viability, 18-24 h. AID 504648, 2011. Potency, µM (titrated, usually from 46 µM), hits mostly inhibitors
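A549 ARE_Fluc cells in 5% FBS OPTI-MEM were exposed to compounds in concentration-response for 18-24 h at 37 deg C. Viability was read by CellTiter-Fluor fluorescence (Ex 405/Em 525) after 30 min, before the luciferase read.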
HepG2 viability – qHTS for Inhibitors of TGF-b: Cytotox Counterscreen; HepG2 CAGA-GFP viability, ATP luminescence, 18 h; Potency, µM (series often up to 46.1 µM), hits mostly cytotoxic; actives 0.76% (n = 410,000)
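CellTiter-Glo luminescence gave cytotoxicity after 18 hours at 37 degrees C. The cells were HepG2 CAGA-GFP in 1% FBS DMEM, stimulated with 500 pg/mL TGF-beta after compound addition. %Activity was normalised to no-cell wells (complete cell-killing) and DMSO (no toxicity), and curves were fitted and classified.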
S2 tox – Viability Counterscreen for Primary qHTS for Inhibitors of ATXN expression. S2 cells (HEK-293 line with an ATXN2-luciferase reporter) viability, CellTiter-Fluor protease fluorescence, 24 h. Potency, µM (doses to about 56.7 µM), most hits filed as cytotoxic. actives 0.49% (n = 400,000); note: nearly all actives have a fitted effect of over 40% in size
TGFb SMAD3 inh – qHTS for Inhibitors of TGF-b | HepG2 CAGA-GFP TGF-b/SMAD3 reporter, GFP fluorescence, 18 h; TGF-beta stimulated, 500 pg/mL final | Potency, µM (series often up to 46.1 µM), most hits filed as inhibitors | actives 1.2% (n = 410,000); note: nearly all actives have a fitted effect of over 65% in size
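Per well, imaged GFP fluorescence of HEPG2 CAGA-GFP cells gives the signal; cells get compound, then TGF-beta (500 pg/mL final), 18 h at 37 degrees C; %Activity versus -TGF-beta and +DMSO controls.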
Nrf2 block – Nrf2 qHTS screen for inhibitors; A549 ARE-Fluc reporter, luciferase luminescence, 18-24 h; Potency, µM (series often up to 46 µM), hits mostly inhibitors; actives 2.1% (n = 360,000); note: nearly all actives have a fitted effect of over 60% in size
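In this cell-based qHTS, ARE-driven firefly luciferase in A549 cells reports Nrf2 activity; the luminescent signal after BugLite lysis is the measured value, with a prior CellTiter-Fluor read for cell health.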
A number is an active result; - = inactive; ? = inconclusive; . = no result given; [ ] = dose if it differs, or a comment. Calls come from the whole dose curve; as a rule, active = well fitted curve in the direction sought with a large enough effect; inconclusive = small, poorly fitted or top-dose-only effect, or another doubt; inactive = no such curve, though single readings can be large; an effect the other way counts as inactive or inconclusive.

SMILES	ATXN2 expr inh	A549 viability	HepG2 viability	S2 tox	TGFb SMAD3 inh	Nrf2 block
CCCCN1C(=O)/C(=C/C=C2\Oc3ccccc3N2CC)SC1=S	-[11.3 µM]	?	-	?	-	-
Cc1ccc(C(c2nnnn2C2CCCCC2)N(C)C2CCCCC2)cc1 (stereo unspecified)	-	-	-	-	-	26µM
O=C(CN1C(=O)c2ccccc2S1(=O)=O)c1cccc(Br)c1	?	-	-	-	-	-
CC(=O)OC(C)OC(=O)C(C)c1ccc(-c2ccccc2)c(F)c1 (stereo unspecified)	-	.	.	-	.	.
Cc1ccc(NC(=O)C2CCN(S(=O)(=O)c3ccccc3)CC2)cc1	-	-	-	?	-	15µM
COc1ccc(Cn2c(=O)[nH]c3cc(C(=O)N4CCN(Cc5ccccc5)CC4)ccc3c2=O)cc1	-	-	-	-	-	23.1µM
C#CC(=O)N(c1ccc(OC)cc1OC)C(C(=O)NC1CCCC1)c1cccs1 (stereo unspecified)	1.8µM	-	-	.	?	-
CC1CCN(C(=O)c2ccc(Br)c(S(=O)(=O)N3CCOCC3)c2)CC1	-	-	-	-	-	-
O=C(NCCN1CCOCC1)/C(=C/c1ccco1)NC(=O)c1ccccc1	-	-	-	-	-	-
OC(CNCCc1ccccc1)COc1ccc(OCC(O)CNCCc2ccccc2)cc1 (stereo unspecified)	28.2µM	-	-	?	?	-
CCCc1cc(N2CCN(c3ccccc3F)CC2)n2cnnc2n1	?	-	-	?	-	16µM
CN(Cc1nc(Cc2ccccc2F)no1)Cc1cccc2ncccc12	-[11.3 µM]	-	-	-	-	18µM
c1ccc(Nc2ccccc2Nc2ccccn2)nc1	-	-	-	-	-	.
CCOc1cc(OCC)cc(C(=O)Nc2cccc(-c3nc4ccccc4[nH]3)c2)c1	-	?	14.1µM	?	?	?
COc1ccccc1-n1cnc2c(c1=O)c1nc3ccccc3nc1n2-c1ccc(C)c(C)c1	.	?	-	-	-	5.8µM
Cc1ccc(S(=O)(=O)N[C@@H](Cc2ccccc2)C(=O)CCl)cc1	?	-	-	32µM	?	18µM
CN1/C(=C\C(=O)CSc2cccc[n+]2[O-])C(C)(C)c2ccccc21	-	-	-	-	-	?
CCOc1ccc(C(=O)N(Cc2nc(-c3cccc(C)c3)no2)C(C)C)cc1	?	-	-	-	?	-
CC(=O)c1c(C)[nH]c(C(=O)COc2ccc(C#N)cc2)c1C	-	-	-	-	-	11.6µM
Cn1cc(-c2cnn3c(N)c(Br)c([C@H]4CCCNC4)nc23)cn1	0.39µM	.	.	.	.	.
CN(C)CCNc1ccc2ncn3c4ccc(O)cc4c(=O)c1c23	3.98µM	-	-	-	?	?
CCOc1ccccc1N(C)C(=O)Cn1nc(Cc2cccnc2)c2ccccc2c1=O	.	-	-	.	-	-
CCCCn1c2ccccc2c2nnc(SCC(=O)Nc3ccc(NC(C)=O)cc3)nc21	-	-	-	-	-	?
CSc1cccc(NC(=O)C2CCN(S(=O)(=O)c3ccc(F)cc3)CC2)c1	-	-	-	?	-	15µM
COc1cc(/C=N\NC(=O)c2ccc(-c3ccccc3)cc2)cc(OC)c1O	-	-	-	-	-	-
SMILES	ATXN2 expr inh	A549 viability	HepG2 viability	S2 tox	TGFb SMAD3 inh	Nrf2 block
C/C=C\C(=O)Nc1cccc(C2=NOC3(C2)C[C@@H](C(N)=O)N(C(=O)CC(c2ccccc2)c2ccccc2)C3)c1 (stereo partly specified)	-	-	-	?	?	-
COc1ccc(C(=O)CC(=O)c2ccc(C(C)(C)C)cc2)cc1	?	-	-	-	-	-
Oc1c(CN2CCc3ccccc3C2)cc(Cl)c2cccnc12	5.6µM	-	-	4µM	5.6µM	-
CCN1C/C(=C\c2cccc([N+](=O)[O-])c2)C(=O)/C(=C/c2cccc([N+](=O)[O-])c2)C1	3.5µM	-	-	4.5µM	?	-
CN(CC(=O)NCCc1ccccc1)S(=O)(=O)c1ccc(Br)s1	-	-	-	-	-	-
CC(=O)Nc1ncc(N=Nc2cccc(C(F)(F)F)c2)s1	-	11.6µM	-	?	-	-
COc1ccc(C(=O)N(Cc2sccc2C)C2CCS(=O)(=O)C2)cc1Cl (stereo unspecified)	.	-	-	.	.	?
CCOc1ccc(Oc2ccccc2NS(=O)(=O)c2ccc(CCC(=O)O)cc2)cc1	-	-	-	-	-	10µM
COC(=O)CCC(=O)N(CCN(C(=O)CCC(=O)OC)c1ccccc1)c1ccccc1	-	-	-	-	-	-
Cc1cnc(C(=O)OC(C)C(=O)NCc2ccccc2)cn1 (stereo unspecified)	-	-	-	-	-	-
COc1cc(/C=N/O)cc(Br)c1OCc1ccc(Cl)cc1	?	-	12.6µM	-	?	-
CCNC(=O)C1(C)CCN(C(=O)c2ccccc2C(F)(F)F)C1 (stereo unspecified)	-	.	-	-	-	.
O=c1cc(-c2ccccc2Cl)oc2c([N+](=O)[O-])c(O)cc(O)c12	?	?	-	-	13µM	13µM
CCn1c(-c2ccc(C)cc2)nn(CC(=O)NCCc2ccccc2)c1=S	?	?	-	-	-	23µM
Nc1ccc(-c2nc3ccc(C(=O)O)cc3s2)cc1	1.4µM	-	-	-	-	?
O=C1c2[nH]nc(-c3ccccc3O)c2C(c2ccc(Cl)cc2)N1CCc1ccccc1 (stereo unspecified)	.	?	-	.	20µM	?
COCCNc1nc2cc(-c3ccc(F)cc3)sc2c(=O)n1C	-	.	-	-	-	.
Nc1ccc(OC(=O)Nc2ccc(O)cc2)cc1	?	-	-	.	-	21µM
CCc1ccc(-c2cc(C(=O)N3N=C(C(F)F)CC3(O)C(F)F)c3ccccc3n2)cc1 (stereo unspecified)	-	23µM	-	?	?	21µM
